Experimental data reported in PubChem BioAssay AID504634 (The Scripps Research Institute Molecular Screening Center, 2011).
Screen size: about 340,000 compounds; about 280 (0.082%) were called active. Only a selection was taken, and actives are over-represented in it overall. A number with no mark means an inactive call. Rule as the data show it: active = inhibition mostly above about 23% (no sharp cut-off); inactive = mostly below about 18%.

What follows are compounds tested against 5-hydroxytryptamine receptor 5A (Homo sapiens) (UniProt P47898) (assay: inverse agonism at human 5-HT5A receptor – cell-based, luminescence, full-deck HTS, counter-screen for OPRM1-OPRD1 heterodimer inverse agonist project, primary screen (AID 504634;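 also: 0% = cells with DMSO and 100% = no-cell wells with DMSO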)). Details: HTR5A cell line, at 9.3 µM, hits give high values.
5-hydroxytryptamine receptor 5A (Homo sapiens), sequence (P47898 whole entry, looked up): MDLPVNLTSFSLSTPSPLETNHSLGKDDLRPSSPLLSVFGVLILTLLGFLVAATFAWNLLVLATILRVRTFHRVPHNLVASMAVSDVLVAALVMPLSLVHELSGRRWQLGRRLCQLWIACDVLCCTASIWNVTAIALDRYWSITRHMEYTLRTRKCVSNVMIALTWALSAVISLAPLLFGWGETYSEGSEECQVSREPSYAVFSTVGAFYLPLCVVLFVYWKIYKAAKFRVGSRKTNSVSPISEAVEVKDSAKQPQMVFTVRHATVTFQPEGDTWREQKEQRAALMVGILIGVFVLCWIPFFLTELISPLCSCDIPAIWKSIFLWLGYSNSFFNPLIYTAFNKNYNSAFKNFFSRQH

SMILES	inhibition
CCOC(=O)c1cn(CC)c2cc(F)c(F)cc2c1=O	-4.15%
O=C(Nc1ccc(Cl)c(Cl)c1)N1CC=C(c2ccccc2)CC1	13.3%
CC(=O)c1ccc(N2CCN(C(=O)c3ccc(Cl)c(S(=O)(=O)NC4CC4)c3)CC2)c(F)c1	-4.11%
CC(NC(=O)CNC(=O)Cc1cccc2ccccc12)c1ccc(S(N)(=O)=O)cc1 (stereo unspecified)	2.43%
CC1(C)CC(=O)C(C2c3ccccc3S(=O)(=O)c3ccccc32)C(=O)C1	-6.15%
O=[N+]([O-])/C=C/c1ccc2c(ccn2Cc2ccccc2)c1	29.1%
O=c1nc(NO)ccn1C1CCCO1 (stereo unspecified)	1.3%
COc1cc(NC(=O)c2ccc(CNc3c(N4CCCC4)c(=O)c3=O)cc2)cc(OC)c1OC	-11.7%
NS(=O)(=O)c1ccc(CCNC(=O)c2ccc(Cl)c(S(=O)(=O)N3CCCCCC3)c2)cc1	-7.96%
Cc1nc(N)c(Br)c(C)c1Br	-6.08%
Cc1cc(NC(=O)CCN2CCN(Cc3ccccc3)CC2)ccc1Br	-5.24%
Cc1cc(C)cc(NC(=O)CSCc2cnn(-c3ccccc3)c2-n2cccc2)c1	3.55%
Cc1ccc(S(=O)(=O)NCC(C)NS(C)(=O)=O)cc1 (stereo unspecified)	-0.41%
O=C(NCCS(=O)(=O)N1CCN(c2ccc(F)cc2)CC1)c1ccc2c(c1)OCO2	9.72%
CCOC(=O)NC(=O)C(=CNc1cccc(OC)c1)C(=O)NC(=O)OCC	34% (active)
CN(C)CCCNC(=S)N1CCN(c2nc(-c3ccccc3)cs2)CC1	-13.5%
CSCCC(NC(=O)COc1ccccc1)C(=O)OCC(=O)c1cc2ccccc2o1 (stereo unspecified)	33.3% (active)
CCCCc1c(O)nc2n(c1=O)CCS2	-25.6%
Cc1[nH]c2ccccc2c1C(=O)COC(=O)c1c(-c2ccccc2)noc1C	-12.9%

SMILES	inhibition
OC(COc1ccc2c(c1)CCC2)CN1CCN(c2cccc(Cl)c2)CC1 (stereo unspecified)	-19.1%
O=C(Nc1ccc(Br)c2cccnc12)c1ccc(Cn2cc([N+](=O)[O-])cn2)o1	-5.7%
O=C(CSc1nnc2ccc(-c3ccncc3)nn12)N1CCCCC1	-11.3%
Cc1cc(C)c(S(=O)(=O)N2CCCC2CNC(=O)c2ccc3c(c2)OCO3)c(C)c1 (stereo unspecified)	1.64%
COc1ccc(N2C(=O)C(CC(=O)Nc3ccc(F)cc3)N(CCc3cccs3)C2=O)cc1 (stereo unspecified)	6.13%
CCOc1ccc(NC(=O)CC(Cc2ccc(Cl)cc2)C(=O)O)cc1 (stereo unspecified)	11.4%
O=c1o[nH]c(-c2ccccc2)c1N=Nc1c(F)cccc1Cl	-12.2%
CCOc1cc(S(=O)(=O)NCc2ccc3c(c2)OCO3)ccc1F	18.6%
COc1cccc(COC(=O)C2CCN(S(=O)(=O)c3cccs3)CC2)c1OC	-12.6%
Cc1cc(OC(=O)c2ccccc2Cl)ccc1N1C(=O)CCC1=O	11.2%
O=C(NC(=S)Nc1cc(C(F)(F)F)ccc1N1CCOCC1)c1ccc(-c2cccc(Cl)c2)o1	12.2%
COn1c(=O)c(=O)n(OC)c2ccccc21	13.4%
Cc1cc(C)cc(C(=O)NC(CC(N)=O)c2ccc(N3CCC(N4CCCCC4)CC3)c([N+](=O)[O-])c2)c1 (stereo unspecified)	-1.31%
O=C1C(Cc2ccc(O)cc2)NC(=S)N1Cc1ccccc1 (stereo unspecified)	-7.4%
O=C(O)c1ccccc1NC(=S)NC(NC(=O)c1ccccc1[N+](=O)[O-])C(Cl)(Cl)Cl (stereo unspecified)	-0.92%
COCCn1c(SCC(=O)Nc2cc(Cl)ccc2OC)nc2c(c1=O)SC(C)C2 (stereo unspecified)	-31.9%
COc1ccccc1C1=CC(=O)CCC1	2.76%
CC(C)Cn1cnc2c1c(=O)n(CC(O)c1ccccc1)c(=O)n2CC(C)C (stereo unspecified)	-27.9%
Cc1cccc(C(=O)OC(C)CN2CCCC2)c1 (stereo unspecified)	-16.4%

SMILES	inhibition
O=C(CC1C(=O)NCCN1Cc1ccc(-c2ccccc2)cc1)NCc1ccncc1 (stereo unspecified)	-12.3%
Cc1ccc(NC(=O)CSc2nc(=O)n(CCN(C)C)c3c2CCCC3)c(C)c1	8.38%
O=C1c2ccccc2[C@@H]2C[C@@H](O)[C@H](Nc3ccccc3Cl)CCN12	-0.71%
CCN(CC(=O)Nc1cc(Cl)ccc1C)C(=O)CSCc1ccc(C)cc1	-29.4%
COc1ccc(CNC(=O)C(c2ccc(O)cc2)N(Cc2ccco2)C(=O)c2snc(C(N)=O)c2N)cc1 (stereo unspecified)	3.12%
Cc1cccc(N2CC(C)Cn3c2nc2c3c(=O)n(CC(=O)OCc3ccccc3)c(=O)n2C)c1 (stereo unspecified)	-8.01%
Cc1ccccc1-c1n[nH]c(=S)n1/N=C/c1ccc(-c2ccccc2Br)o1	4.19%
Cc1ccc(C(=O)OCC(=O)N2CC(C)CC(C)C2)cc1S(=O)(=O)N1CCCCC1 (stereo unspecified)	11%
COc1ccc(CN2CCCC(C(=O)N3CCCCC3)C2)cc1 (stereo unspecified)	-7.55%
CC(=O)CCS(=O)(=O)c1ccc(C)c(C)c1	6.1%
Cn1c(N)c(C(=O)COC(=O)c2cnc(Cl)c(Cl)c2)c(=O)n(C)c1=O	13.4%
CC[C@H](C)[C@@H](C(=O)N1CCNCC1)n1cc([C@@H](N)Cc2ccc(O)cc2)nn1	-7.48%
O=c1[nH]n2c(=O)c3c([nH]c2c1N=Nc1ccccc1)CCC3	17%
O=C(CSc1nnc(Nc2ccccc2F)s1)NC1CCCC1	-11.3%
Cc1cccn2c(=O)c(C=O)c(Nc3ccc(S(N)(=O)=O)cc3)nc12	-18.2%
Cc1cc(C)n(-c2ccc3nncn3n2)n1	5.02%
COCCn1c(SCC(=O)Nc2ccc3c(c2)CCC3)nc2ccccc2c1=O	4.39%
CCCCn1c(N)c(N2CCOCC2)c(=O)n(CC(=O)NCCc2ccccc2)c1=O	-7.42%
